In PubChem BioAssay AID1159580 (chemical genetic matrix, 2015):
Hit rate of the full screen: of about 5,500 compounds, about 2,000 (36%) were called active. About 18% were inconclusive and are not listed. Cut-off read from the data, not from the text of the source: active = normalized growth mostly below about 0.91 (no sharp cut-off); inconclusive = no clear call, values can overlap the other calls; inactive = mostly above about 0.92. This is one part of the list.

Test: chemical genetic growth profiling, strain panel (AID 1159580);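 note: tested at 20 µM; growth read once vehicle control cultures reached saturation at 30 °C; 1 = growth at the plate median or of vehicle wells; lower values mean less growth of the strain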
Settings: growth OD
[1] = S. cerevisiae deletion strains, locus YMR307W, strain GAS1, active compounds read low
[2] = S. cerevisiae deletion strains, locus YPL055C, strain LGE1, active compounds read low
[3] = S. cerevisiae deletion strains, locus YAL013W, strain DEP1, active compounds read low
[4] = S. cerevisiae deletion strains, locus YBR229C, strain ROT2, active compounds read low
[5] = S. cerevisiae deletion strains, locus YDL101C, strain DUN1, active compounds read low
[6] = S. cerevisiae deletion strains, locus YDR150W, strain NUM1, active compounds read low
[7] = S. cerevisiae deletion strains, locus YEL061C, strain CIN8, active compounds read low
[8] = S. cerevisiae deletion strains, locus YGR078C, strain PAC10, active compounds read low
[9] = S. cerevisiae deletion strains, locus YHR030C, strain SLT2, active compounds read low
[10] = S. cerevisiae deletion strains, locus YHR087W, strain rtc3, active compounds read low
[11] = S. cerevisiae deletion strains, locus YJR043C, strain POL32, active compounds read low
[12] = S. cerevisiae deletion strains, locus YJR075W, strain HOC1, active compounds read low
[13] = S. cerevisiae deletion strains, locus YLR039C, strain RIC1, active compounds read low
[14] = S. cerevisiae deletion strains, locus YLR058C, strain SHM2 (second series), active compounds read low
[15] = S. cerevisiae deletion strains, locus YLR085C, strain ARP6, active compounds read low
[16] = S. cerevisiae deletion strains, locus YLR262C, strain YPT6, active compounds read low
[17] = S. cerevisiae deletion strains, locus YML094W, strain GIM5, active compounds read low
[18] = S. cerevisiae deletion strains, locus YMR219W, strain ESC1, active compounds read low
[19] = S. cerevisiae deletion strains, locus YMR263W, strain SAP30, active compounds read low
[20] = S. cerevisiae deletion strains, locus YNL153C, strain GIM3, active compounds read low
[21] = S. cerevisiae deletion strains, locus YNL298W, strain CLA4 (second series), active compounds read low
[22] = S. cerevisiae deletion strains, locus YNL322C, strain KRE1, active compounds read low
[23] = S. cerevisiae deletion strains, locus YNR030W, strain Alg12, active compounds read low
[24] = S. cerevisiae deletion strains, locus YOL006C, strain TOP1, active compounds read low
[25] = S. cerevisiae deletion strains, locus YPL241C, strain CIN2, active compounds read low
[26] = S. cerevisiae deletion strains, locus YPR135W, strain CTF4, active compounds read low

Measured: normalized growth

O=C1NCN(c2ccccc2)C12CCN(CC1COc3ccccc3O1)CC2 (configuration not stated)
inactive: S. cerevisiae deletion strains, locus YAL040C, strain CLN3, active compounds read low 1 | S. cerevisiae deletion strains, locus YCL061C, strain MRC1 (second series), active compounds read low 1.01 | S. cerevisiae deletion strains, locus YDR363W, strain ESC2, active compounds read low 0.998 | S. cerevisiae deletion strains, locus YER002W, strain NOP16, active compounds read low 1.02 | S. cerevisiae deletion strains, locus YGR229C, strain SMI1, active compounds read low 0.999 | [1] 0.999 | S. cerevisiae deletion strains, locus YNL128W, strain TEP1, active compounds read low 1.04 | S. cerevisiae deletion strains, locus YNL175C, strain NOP13, active compounds read low 1.02 | S. cerevisiae deletion strains, locus YNL197C, strain WHI3, active compounds read low 1.02 | S. cerevisiae deletion strains, locus YNL224C, strain SQS1, active compounds read low 1 | S. cerevisiae deletion strains, locus YOR083W, strain WHI5 (second series), active compounds read low 1.04 | [2] 1.01

Cc1cccc(C)c1NC(=O)C(C)Oc1ccc(Cl)cc1Cl (configuration not stated)
inactive: [3] 1.01 | [4] 1 | [5] 1.01 | [6] 1.02 | [7] 0.996 | [8] 1 | [9] 0.989 | [10] 1.01 | S. cerevisiae deletion strains, locus YJL187C, strain SWE1, active compounds read low 1.01 | [11] 1 | [12] 0.998 | S. cerevisiae deletion strains, locus YKL190W, strain CNB1, active compounds read low 0.999 | [13] 0.961 | [14] 0.997 | [15] 1.02 | [16] 0.963 | [17] 1.09 | [18] 1.01 | [19] 1 | [1] 0.929 | [20] 1.02 | [21] 1.02 | [22] 1 | [23] 1.01 | [24] 1.04 | [2] 1.04 | [25] 1.05 | [26] 1.01 | S. cerevisiae strains, strain wild type, active compounds read low 0.995

N#CCOc1ccc(Cl)cc1Cl
inactive: [3] 0.99 | [4] 0.97 | [5] 0.976 | [6] 0.95 | [7] 0.99 | [8] 0.965 | [9] 0.95 | [10] 0.977 | [11] 0.975 | [12] 0.915 | [13] 1.07 | [14] 0.954 | [15] 1 | [16] 1.01 | [17] 0.983 | [18] 0.955 | [19] 0.987 | [1] 1.06 | [20] 0.997 | [21] 1.02 | [22] 0.96 | [23] 0.997 | [24] 1.06 | [2] 1.12 | [25] 0.985 | [26] 0.968
